Assay results as given in ChEMBL document CHEMBL3988442, “University of Dundee, Small-Polar-MMV Screening Library” (2021).
For part of these data: Entries with a potency or affinity are not part of this list.

What was measured:
Parameters in all cases: scale not given: direction of the effect not stated beside the values
[1] = target: Protein translocase subunit SecA (Escherichia coli (strain K12)) (UniProt P10408); experiment: Assay to Identify E. coli SecA ATPase Inhibitors; type: functional; conditions: 30 µM
Sequence of Protein translocase subunit SecA (Escherichia coli (strain K12)) (P10408 whole entry): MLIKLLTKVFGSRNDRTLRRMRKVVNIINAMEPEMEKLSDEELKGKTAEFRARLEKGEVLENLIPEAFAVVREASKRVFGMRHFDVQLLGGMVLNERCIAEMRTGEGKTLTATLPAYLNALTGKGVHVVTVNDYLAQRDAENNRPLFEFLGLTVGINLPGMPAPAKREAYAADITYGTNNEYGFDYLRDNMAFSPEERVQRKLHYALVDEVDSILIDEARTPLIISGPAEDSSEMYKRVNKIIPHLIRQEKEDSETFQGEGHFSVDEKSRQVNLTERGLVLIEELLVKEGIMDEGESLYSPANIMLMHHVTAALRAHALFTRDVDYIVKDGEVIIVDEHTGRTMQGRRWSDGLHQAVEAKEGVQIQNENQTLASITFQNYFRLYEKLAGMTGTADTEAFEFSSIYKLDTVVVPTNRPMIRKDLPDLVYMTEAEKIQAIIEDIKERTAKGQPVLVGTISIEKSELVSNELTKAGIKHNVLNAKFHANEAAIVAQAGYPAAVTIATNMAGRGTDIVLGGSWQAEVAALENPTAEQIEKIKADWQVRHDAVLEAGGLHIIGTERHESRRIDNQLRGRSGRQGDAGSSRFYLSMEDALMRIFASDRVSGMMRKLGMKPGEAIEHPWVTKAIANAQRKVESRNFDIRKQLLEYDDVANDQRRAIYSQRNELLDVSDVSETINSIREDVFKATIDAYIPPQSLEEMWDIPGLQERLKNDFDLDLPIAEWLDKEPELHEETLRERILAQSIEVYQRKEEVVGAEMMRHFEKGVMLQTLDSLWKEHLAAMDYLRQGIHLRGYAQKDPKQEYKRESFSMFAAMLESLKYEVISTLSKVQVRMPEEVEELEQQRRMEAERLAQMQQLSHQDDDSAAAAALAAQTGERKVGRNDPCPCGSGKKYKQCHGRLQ

[2] = target: T1, Ubiquitin-activating enzyme e1, putative (Leishmania donovani (strain BPK282A1)) (UniProt E9BSI1); experiment: Leishmania donovani Ubiquitin Activating Enzyme (LdE1); type: functional; conditions: 30 µM
T1 sequence (whole entry): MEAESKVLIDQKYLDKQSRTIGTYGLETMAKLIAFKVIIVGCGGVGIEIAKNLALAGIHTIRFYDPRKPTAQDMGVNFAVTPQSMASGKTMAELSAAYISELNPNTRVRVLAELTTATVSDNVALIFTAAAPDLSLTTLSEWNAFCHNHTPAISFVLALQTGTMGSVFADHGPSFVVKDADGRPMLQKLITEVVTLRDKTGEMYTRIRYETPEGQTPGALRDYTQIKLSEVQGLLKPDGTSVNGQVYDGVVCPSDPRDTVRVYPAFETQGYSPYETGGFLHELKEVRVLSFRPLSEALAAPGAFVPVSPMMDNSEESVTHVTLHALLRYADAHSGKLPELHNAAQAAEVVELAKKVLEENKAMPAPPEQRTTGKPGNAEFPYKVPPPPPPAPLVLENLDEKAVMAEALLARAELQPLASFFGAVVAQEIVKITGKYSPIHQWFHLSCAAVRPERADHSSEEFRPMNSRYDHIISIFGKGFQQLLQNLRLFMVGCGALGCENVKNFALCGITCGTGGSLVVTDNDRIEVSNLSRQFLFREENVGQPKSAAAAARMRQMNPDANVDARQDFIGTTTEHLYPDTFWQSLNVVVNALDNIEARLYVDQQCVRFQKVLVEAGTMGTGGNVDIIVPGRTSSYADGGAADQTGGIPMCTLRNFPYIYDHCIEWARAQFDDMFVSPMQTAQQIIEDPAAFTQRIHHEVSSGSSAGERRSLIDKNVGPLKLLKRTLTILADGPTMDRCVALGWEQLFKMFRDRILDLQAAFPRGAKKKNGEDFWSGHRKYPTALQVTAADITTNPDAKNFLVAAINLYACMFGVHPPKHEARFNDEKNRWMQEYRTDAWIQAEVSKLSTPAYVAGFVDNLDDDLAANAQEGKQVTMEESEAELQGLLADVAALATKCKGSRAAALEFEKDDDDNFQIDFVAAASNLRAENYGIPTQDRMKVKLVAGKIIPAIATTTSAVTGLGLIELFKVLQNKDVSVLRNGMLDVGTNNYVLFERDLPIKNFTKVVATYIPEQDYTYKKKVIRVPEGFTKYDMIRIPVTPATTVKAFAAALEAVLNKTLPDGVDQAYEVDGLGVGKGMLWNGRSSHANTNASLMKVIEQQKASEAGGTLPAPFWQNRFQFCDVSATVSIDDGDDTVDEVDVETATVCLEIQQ

[3] = target: Sialic acid-binding Ig-like lectin 9 (Homo sapiens) (UniProt Q9Y336); experiment: Hs-Siglec9 ALPHAscreen SOP 20170721; conditions: 10 µM
Sequence of Sialic acid-binding Ig-like lectin 9 (Homo sapiens) (Q9Y336 whole entry): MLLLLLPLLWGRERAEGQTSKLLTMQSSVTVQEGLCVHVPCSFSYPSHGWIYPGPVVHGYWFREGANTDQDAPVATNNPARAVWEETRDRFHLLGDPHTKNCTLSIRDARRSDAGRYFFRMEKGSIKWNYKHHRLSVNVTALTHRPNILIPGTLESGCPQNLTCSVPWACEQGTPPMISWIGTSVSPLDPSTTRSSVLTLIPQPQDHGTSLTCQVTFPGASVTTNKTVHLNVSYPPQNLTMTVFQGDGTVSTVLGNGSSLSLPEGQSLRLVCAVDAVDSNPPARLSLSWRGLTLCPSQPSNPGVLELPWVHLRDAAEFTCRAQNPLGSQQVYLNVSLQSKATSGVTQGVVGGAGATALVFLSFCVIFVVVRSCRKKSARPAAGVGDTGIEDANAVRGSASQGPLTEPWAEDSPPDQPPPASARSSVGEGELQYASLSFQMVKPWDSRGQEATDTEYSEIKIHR

Trypanosoma cruzi = experiment: Trypanosoma cruzi phosphomannomutase and mannose-1-phosphate guanylyltransferase assay; type: functional; conditions: 10 µM
[4] = target: T2, Arginase-2, mitochondrial (Homo sapiens) (UniProt P78540); experiment: in vitro enzyme assay to detect the production of urea directly proportional to the activity of Arginase II; type: functional; conditions: 33.3 µM; also: in the data most compounds retested in dose-response had high values
T2 sequence (whole entry): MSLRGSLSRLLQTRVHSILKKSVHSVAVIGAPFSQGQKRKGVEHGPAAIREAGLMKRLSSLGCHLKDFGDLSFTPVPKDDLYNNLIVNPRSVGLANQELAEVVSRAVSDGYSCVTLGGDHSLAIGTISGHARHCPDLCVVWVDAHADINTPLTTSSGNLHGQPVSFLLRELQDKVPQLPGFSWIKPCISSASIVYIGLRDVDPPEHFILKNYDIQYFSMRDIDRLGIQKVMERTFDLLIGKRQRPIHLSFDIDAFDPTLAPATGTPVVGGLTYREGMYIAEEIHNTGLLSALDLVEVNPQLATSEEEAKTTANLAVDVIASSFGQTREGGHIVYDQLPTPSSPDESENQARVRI

[5] = target: T3, Proteasome subunit beta (Trypanosoma cruzi) (UniProt O96673); experiment: Trypanosoma cruzi proteasome chymotrypsin-like activity (TcProtChymo) assay.; also: in the data most compounds retested in dose-response had high values; type: functional; conditions: 9.37 µM
T3 sequence (whole entry): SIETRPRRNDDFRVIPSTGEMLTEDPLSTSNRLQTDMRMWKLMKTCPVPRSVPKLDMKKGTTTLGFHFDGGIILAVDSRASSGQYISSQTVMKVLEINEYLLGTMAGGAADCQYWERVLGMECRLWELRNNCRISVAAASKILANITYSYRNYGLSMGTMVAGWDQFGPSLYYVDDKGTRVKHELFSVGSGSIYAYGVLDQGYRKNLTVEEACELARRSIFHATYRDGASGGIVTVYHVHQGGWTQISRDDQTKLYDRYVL

Homo sapiens = organism: Homo sapiens; experiment: To identify inhibition of the IFN signalling (Jak-Stat) pathway via expression of an eGFP reporter gene under the control of an IFN-stimulated response element (ISRE) containing MxA promoter.; type: functional; conditions: 30 µM
[6] = target: T4, Tyrosyl-tRNA synthetase, putative (Trypanosoma cruzi (strain CL Brener)) (UniProt Q4DSP6); experiment: Trypanosoma cruzi tyrosyl tRNA synthetase (TcYRS) _High Tyrosine SOP; type: functional; conditions: 30 µM; also: in the data most compounds retested in dose-response had high values
T4 sequence (whole entry): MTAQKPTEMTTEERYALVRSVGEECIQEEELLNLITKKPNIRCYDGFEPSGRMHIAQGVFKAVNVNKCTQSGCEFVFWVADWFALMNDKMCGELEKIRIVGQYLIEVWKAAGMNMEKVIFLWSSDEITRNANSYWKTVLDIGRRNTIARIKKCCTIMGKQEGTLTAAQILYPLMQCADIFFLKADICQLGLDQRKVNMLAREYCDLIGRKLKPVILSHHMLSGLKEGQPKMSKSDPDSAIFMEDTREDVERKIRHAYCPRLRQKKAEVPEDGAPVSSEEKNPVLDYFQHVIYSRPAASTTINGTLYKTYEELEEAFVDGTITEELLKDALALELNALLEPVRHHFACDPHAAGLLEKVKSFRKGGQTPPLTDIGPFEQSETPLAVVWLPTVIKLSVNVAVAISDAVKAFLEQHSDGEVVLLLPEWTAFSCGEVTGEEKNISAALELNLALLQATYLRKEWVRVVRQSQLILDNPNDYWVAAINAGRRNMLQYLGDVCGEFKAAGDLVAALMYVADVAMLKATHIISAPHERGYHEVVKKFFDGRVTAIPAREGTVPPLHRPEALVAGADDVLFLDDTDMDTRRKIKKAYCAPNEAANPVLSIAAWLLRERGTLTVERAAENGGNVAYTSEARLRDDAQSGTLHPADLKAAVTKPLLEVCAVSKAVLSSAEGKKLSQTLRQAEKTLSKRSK

[7] = target: T4, Tyrosyl-tRNA synthetase, putative (Trypanosoma cruzi (strain CL Brener)); experiment: Trypanosoma cruzi tyrosyl tRNA synthetase (TcYRS) SOP; type: functional; conditions: 30 µM
[8] = target: Chromo domain-containing protein 1 (Saccharomyces cerevisiae (strain ATCC 204508 / S288c) (Baker's yeast)) (UniProt P32657); experiment: ScCHD-1 Enzyme Inhibition Assay; type: functional; conditions: 30 µM; also: in the data most compounds retested in dose-response had high values
Sequence of Chromo domain-containing protein 1 (Saccharomyces cerevisiae (strain ATCC 204508 / S288c) (Baker's yeast)) (P32657 whole entry, the tested form may be a part): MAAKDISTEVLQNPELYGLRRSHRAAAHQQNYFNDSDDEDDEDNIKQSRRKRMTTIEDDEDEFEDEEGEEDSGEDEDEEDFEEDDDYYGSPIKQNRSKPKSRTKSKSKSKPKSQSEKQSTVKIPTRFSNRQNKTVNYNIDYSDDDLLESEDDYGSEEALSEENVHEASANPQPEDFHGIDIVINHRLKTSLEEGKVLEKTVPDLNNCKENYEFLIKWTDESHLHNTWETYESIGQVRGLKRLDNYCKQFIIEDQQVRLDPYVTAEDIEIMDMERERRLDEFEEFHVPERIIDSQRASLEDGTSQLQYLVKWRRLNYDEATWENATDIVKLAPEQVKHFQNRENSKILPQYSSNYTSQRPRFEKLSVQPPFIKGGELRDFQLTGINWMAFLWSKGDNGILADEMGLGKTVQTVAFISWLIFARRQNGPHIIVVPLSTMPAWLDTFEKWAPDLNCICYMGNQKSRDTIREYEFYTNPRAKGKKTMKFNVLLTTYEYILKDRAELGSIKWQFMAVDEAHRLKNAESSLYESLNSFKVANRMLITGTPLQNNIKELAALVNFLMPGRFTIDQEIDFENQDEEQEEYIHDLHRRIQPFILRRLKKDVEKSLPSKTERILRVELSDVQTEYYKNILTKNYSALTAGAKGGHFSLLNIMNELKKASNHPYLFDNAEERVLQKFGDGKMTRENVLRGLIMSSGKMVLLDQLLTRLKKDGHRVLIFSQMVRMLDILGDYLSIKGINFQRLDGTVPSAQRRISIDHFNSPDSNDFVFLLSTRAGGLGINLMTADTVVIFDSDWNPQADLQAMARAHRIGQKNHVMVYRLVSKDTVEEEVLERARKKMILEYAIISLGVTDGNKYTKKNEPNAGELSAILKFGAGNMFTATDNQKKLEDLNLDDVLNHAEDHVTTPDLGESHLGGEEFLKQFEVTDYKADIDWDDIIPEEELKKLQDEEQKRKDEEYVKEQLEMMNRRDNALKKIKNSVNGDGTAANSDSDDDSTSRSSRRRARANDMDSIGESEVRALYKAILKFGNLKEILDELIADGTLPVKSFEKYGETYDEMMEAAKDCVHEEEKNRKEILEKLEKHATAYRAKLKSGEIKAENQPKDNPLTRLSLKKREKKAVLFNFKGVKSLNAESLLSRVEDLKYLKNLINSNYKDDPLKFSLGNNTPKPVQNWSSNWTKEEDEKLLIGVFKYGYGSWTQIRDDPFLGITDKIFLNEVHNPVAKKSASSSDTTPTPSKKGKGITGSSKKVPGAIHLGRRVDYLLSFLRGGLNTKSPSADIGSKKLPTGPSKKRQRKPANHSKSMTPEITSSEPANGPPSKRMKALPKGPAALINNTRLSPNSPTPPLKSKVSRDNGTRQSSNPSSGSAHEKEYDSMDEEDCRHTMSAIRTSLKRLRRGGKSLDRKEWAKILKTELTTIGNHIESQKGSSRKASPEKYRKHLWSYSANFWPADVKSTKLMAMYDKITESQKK

| SMILES | Percent Effect [1] | Percent Effect [2] | Percent Effect [3] | Percent Effect (Trypanosoma cruzi) | Percent Effect [4] | Percent Effect [5] | Percent Effect (Homo sapiens) | Percent Effect [6] | Percent Effect [7] | Percent Effect [8] |
| --- | --- | --- | --- | --- | --- | --- | --- | --- | --- | --- |
| CS(=O)(=O)N1CCC(c2nnc3ccc(C(=O)N4CCCC4)cn23)C1 (stereo not given) | -4.16% | -42.9% | -5.27% | -3.8% | -2.02% | 16.9% | 6.07% | 0.526% | 5.13% | -3.44% |
| CCc1cc(C(F)(F)F)c2c(C)nn(CC(=O)O)c2n1 | 2.1% | 9.33% | -6.26% | -4.14% | 9.29% | 11% | 15.7% | 1.06% | 10% | -20.4% |
| Cc1noc(C2CCN(C(=O)CCNS(C)(=O)=O)CC2)n1 | -2.97% | 10.3% | 4.81% | 3.47% | 3.69% | 5.89% | 3.03% | 4.31% | 18.1% | -0.743% |
| O=C(NCCc1cccnc1)N1CCCC1c1ccsc1 (stereo not given) | -6.89% | 17.9% | -11.1% | 5.73% | 3.69% | 6.74% | 13.9% | 5.26% | 22.9% | -9.16% |
| O=C(Nc1cccc2c1CCCC2)C1CCCN1c1nccs1 (stereo not given) | -1.27% | 5.13% | 1.32% | -0.845% | 4.51% | 5.55% | -6.07% | 8.13% | 20.5% | 13.6% |
| COc1ccc(OCCN(C)C(=O)NC(C)c2nncn2C)cc1 (stereo not given) | -4.39% | 10.7% | -0.704% | -5.02% | 5.76% | 15.3% | 17.3% | 3.68% | 12.8% | -6.11% |
